Assay results as given in PubChem BioAssay (Tox21).
Inconclusive results are not listed. Activity calls are given as the source filed them. The call rests on the fitted dose curve; in most records, active means well fitted curve in the direction sought with a large enough effect in the repeat runs; inconclusive means weak or mixed curves; inactive means no such curve, though single readings can be large; an effect the other way counts as inactive or inconclusive.

experiment: Human pregnane X receptor (PXR) small molecule agonists, qHTS cell viability counter screen (AID 1346977); conditions: PXR-Luc HepG2 viability, CellTiter-Fluor, 24 h; series mostly up to 92.4 µM; further: nearly all actives have a fitted effect of over 50% in size
How it was run: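 Tox21 qHTS format; PXR-Luc HepG2, 2,000/well, charcoal-stripped FBS 5%. Cpd exposure 24hr. Read: CellTiter-Fluor fluorescence, multiplexed with luciferase.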
Potency means the concentration at half of the fitted maximal effect.

Question: Which Potency does the source give for CN1CCN(CCC(=O)N2c3ccccc3Sc3ccc(C(F)(F)F)cc32)CC1 here?
Answer: 26.6 µM (active)

Question: With CCCCCCCCCCCC[N+](C)(C)CCCCCCCCCCCC as the molecule, how does the Potency read?
Answer: 27.3 µM (active)

Question: With CCCCCCCCCCCC(=O)NCCCN(C)C as the molecule, how does the Potency read?
Answer: 38.6 µM (active)

Question: For CN1CCC(Nc2ncc3ncnc(Nc4ccc(F)c(Cl)c4)c3n2)CC1, which Potency is on record?
Answer: 26.6 µM (active)

Question: With CC(C)(C)C(=O)OCOC(=O)C1N2C(=O)CC2S(=O)(=O)C1(C)C (configuration not stated) as the molecule, how does the Potency read?
Answer: inactive

Question: Which Potency does the source give for CNCc1cc(F)ccc1Oc1ccc(Cl)c(Cl)c1 here?
Answer: 61.1 µM (active)

Question: Which Potency does the source give for CCCCCOC(=O)CCCC here?
Answer: inactive

Question: Which Potency does the source give for COc1ccc(C(=O)/C(Br)=C\C(=O)O)cc1 here?
Answer: 61.1 µM (active)

Question: Which Potency does the source give for O=c1c(-c2ccccc2)c1-c1ccccc1 here?
Answer: 26.6 µM (active)

Question: For COc1cc(-c2nc(NC(=O)c3cc4cc(C)cc(C)c4n3CC(=O)O)sc2CCC2CCCCC2)c(OC)cc1Cl, which Potency is on record?
Answer: 31.5 µM (active)

Question: Which Potency does the source give for O=S1(=O)CC(Cl)(Cl)C(Cl)(Cl)C1 here?
Answer: 2.73 µM (active)

Question: Which Potency does the source give for O=C1c2ccccc2Cc2ccccc21 here?
Answer: inactive

Question: Which Potency does the source give for O=C(c1ccc(F)cc1)C1CCN(CCn2c(=O)[nH]c3ccccc3c2=O)CC1 here?
Answer: inactive

Question: With Oc1ccc(C2(c3ccc(O)cc3)CC3CC2C2CCCC32)cc1 (configuration not stated) as the molecule, how does the Potency read?
Answer: 58.7 µM (active)

Question: For C[C@H](CCC(=O)O)[C@H]1CC[C@H]2[C@@H]3CC[C@@H]4C[C@H](O)CC[C@]4(C)[C@H]3CC[C@]12C, which Potency is on record?
Answer: inactive

Question: With CCCCCCCCCCCCCCCC[N+](C)(C)CCN(Cc1ccc(OC)cc1)c1ncccn1 as the molecule, how does the Potency read?
Answer: 29.8 µM (active)

Question: With NNc1nc(-c2ccc([N+](=O)[O-])cc2)cs1 as the molecule, how does the Potency read?
Answer: 27.3 µM (active)

Question: Which Potency does the source give for CC1=C(/C=C/C(C)=C/C=C/C(C)=C/C=O)C(C)(C)CCC1 here?
Answer: 60.8 µM (active)

Question: For O=C(Oc1cccc2cccnc12)c1ccccc1, which Potency is on record?
Answer: 3.35 µM (active)

Question: Which Potency does the source give for CCC(N)(CO)CO here?
Answer: inactive

Question: With O=c1[nH]sc2ccccc12 as the molecule, how does the Potency read?
Answer: 27.3 µM (active)

Question: With COC(=O)c1cc(Cl)ccc1OC as the molecule, how does the Potency read?
Answer: inactive

Question: Which Potency does the source give for O=[N+]([O-])c1ccccc1Nc1ccccc1 here?
Answer: inactive

Question: With CCc1cc(SCc2sc(-c3ccc(C(F)(F)F)cc3)nc2CN2CCN(c3ccc(OC)cc3)CC2)ccc1OCC(=O)O as the molecule, how does the Potency read?
Answer: 54.5 µM (active)

Question: With NC(=O)N1C(=O)C(C(=O)c2cc(Cl)cs2)c2cc(F)c(Cl)cc21 (configuration not stated) as the molecule, how does the Potency read?
Answer: 54.5 µM (active)

Question: For CCCN(CCC)c1c([N+](=O)[O-])cc(C(F)(F)F)c(N)c1[N+](=O)[O-], which Potency is on record?
Answer: 48.4 µM (active)

Question: With N#CC1(c2ccc(F)cc2)CCC(=O)CC1 as the molecule, how does the Potency read?
Answer: inactive

Question: Which Potency does the source give for CC1=C(C(=O)OC(C)C)C(c2cccc([N+](=O)[O-])c2)C(C(=O)OC2CN(C(c3ccccc3)c3ccccc3)C2)=C(N)N1 (configuration not stated) here?
Answer: 16.8 µM (active)

Question: For Nc1ccc(N)c2ccccc12, which Potency is on record?
Answer: 24.3 µM (active)

Question: For O=C(O)c1cc(O)c2c(c1)C(=O)c1cccc(O)c1C2=O, which Potency is on record?
Answer: 25.1 µM (active)

Question: For CC1(C)CCC(C)(C)c2cc(C(=O)Nc3ccc(C(=O)O)cc3)ccc21, which Potency is on record?
Answer: inactive

Question: Which Potency does the source give for Nc1ccc2cc(S(=O)(=O)O)cc(O)c2c1N=Nc1ccccc1C(F)(F)F here?
Answer: 61.1 µM (active)

Question: Which Potency does the source give for CC(=O)OCC(C)OC(C)=O (configuration not stated) here?
Answer: inactive

Question: For CC(C)CCCCCCCCCCCCCCC(=O)O, which Potency is on record?
Answer: inactive

Question: With Cc1cc2c(cc1C(F)(F)F)N(C(=O)Nc1ccc(Oc3cccnc3C)nc1)CC2 as the molecule, how does the Potency read?
Answer: 43.9 µM (active)

Question: Which Potency does the source give for Cc1nc(-c2ccc3c(c2)CCN(CCC2CCC(NC(=O)/C=C/c4ccc(F)cc4)CC2)CC3)no1 (configuration not stated) here?
Answer: inactive

experiment: Caspase-3/7 induction in CHO-K1 cells by small molecules, qHTS cell viability counter screen (AID 1346979); conditions: CellTiter-Fluor fluorescence, 17 h; series mostly up to 92.4 µM; further: nearly all actives have a fitted effect of over 35% in size
How it was run: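 CellTiter-Fluor viability check, qHTS format: wild-type CHO-K1, 16hr compound treatment, 1hr reagent incubation, fluorescence read.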

Question: Which Potency does the source give for CN1CCN(CCC(=O)N2c3ccccc3Sc3ccc(C(F)(F)F)cc32)CC1 here?
Answer: 23.7 µM (active)

Question: With CCCCCCCCCCCC[N+](C)(C)CCCCCCCCCCCC as the molecule, how does the Potency read?
Answer: 17.2 µM (active)

Question: Which Potency does the source give for CCCCCCCCCCCC(=O)NCCCN(C)C here?
Answer: 54.5 µM (active)

Question: For CN1CCC(Nc2ncc3ncnc(Nc4ccc(F)c(Cl)c4)c3n2)CC1, which Potency is on record?
Answer: 29.8 µM (active)

Question: With CC(C)(C)C(=O)OCOC(=O)C1N2C(=O)CC2S(=O)(=O)C1(C)C (configuration not stated) as the molecule, how does the Potency read?
Answer: inactive

Question: With CNCc1cc(F)ccc1Oc1ccc(Cl)c(Cl)c1 as the molecule, how does the Potency read?
Answer: 61.1 µM (active)

Question: Which Potency does the source give for CCCCCOC(=O)CCCC here?
Answer: inactive

Question: With COc1ccc(C(=O)/C(Br)=C\C(=O)O)cc1 as the molecule, how does the Potency read?
Answer: 54.5 µM (active)

Question: With O=c1c(-c2ccccc2)c1-c1ccccc1 as the molecule, how does the Potency read?
Answer: 16.8 µM (active)

Question: Which Potency does the source give for COc1cc(-c2nc(NC(=O)c3cc4cc(C)cc(C)c4n3CC(=O)O)sc2CCC2CCCCC2)c(OC)cc1Cl here?
Answer: 19.9 µM (active)

Question: Which Potency does the source give for O=S1(=O)CC(Cl)(Cl)C(Cl)(Cl)C1 here?
Answer: 0.686 µM (active)

Question: With O=C1c2ccccc2Cc2ccccc21 as the molecule, how does the Potency read?
Answer: 30.9 µM (active)

Question: Which Potency does the source give for O=C(c1ccc(F)cc1)C1CCN(CCn2c(=O)[nH]c3ccccc3c2=O)CC1 here?
Answer: inactive

Question: With Oc1ccc(C2(c3ccc(O)cc3)CC3CC2C2CCCC32)cc1 (configuration not stated) as the molecule, how does the Potency read?
Answer: 46.6 µM (active)

Question: With C[C@H](CCC(=O)O)[C@H]1CC[C@H]2[C@@H]3CC[C@@H]4C[C@H](O)CC[C@]4(C)[C@H]3CC[C@]12C as the molecule, how does the Potency read?
Answer: 48.4 µM (active)

Question: With CCCCCCCCCCCCCCCC[N+](C)(C)CCN(Cc1ccc(OC)cc1)c1ncccn1 as the molecule, how does the Potency read?
Answer: 26.6 µM (active)

Question: For NNc1nc(-c2ccc([N+](=O)[O-])cc2)cs1, which Potency is on record?
Answer: 27.3 µM (active)

Question: With CC1=C(/C=C/C(C)=C/C=C/C(C)=C/C=O)C(C)(C)CCC1 as the molecule, how does the Potency read?
Answer: 21.6 µM (active)

Question: Which Potency does the source give for O=C(Oc1cccc2cccnc12)c1ccccc1 here?
Answer: 7.5 µM (active)

Question: With CCC(N)(CO)CO as the molecule, how does the Potency read?
Answer: inactive

Question: For O=c1[nH]sc2ccccc12, which Potency is on record?
Answer: 19.3 µM (active)

Question: With COC(=O)c1cc(Cl)ccc1OC as the molecule, how does the Potency read?
Answer: inactive

Question: Which Potency does the source give for O=[N+]([O-])c1ccccc1Nc1ccccc1 here?
Answer: inactive

Question: With CCc1cc(SCc2sc(-c3ccc(C(F)(F)F)cc3)nc2CN2CCN(c3ccc(OC)cc3)CC2)ccc1OCC(=O)O as the molecule, how does the Potency read?
Answer: 24.3 µM (active)

Question: Which Potency does the source give for NC(=O)N1C(=O)C(C(=O)c2cc(Cl)cs2)c2cc(F)c(Cl)cc21 (configuration not stated) here?
Answer: 61.1 µM (active)

Question: With CCCN(CCC)c1c([N+](=O)[O-])cc(C(F)(F)F)c(N)c1[N+](=O)[O-] as the molecule, how does the Potency read?
Answer: 43.1 µM (active)

Question: Which Potency does the source give for N#CC1(c2ccc(F)cc2)CCC(=O)CC1 here?
Answer: inactive

Question: Which Potency does the source give for CC1=C(C(=O)OC(C)C)C(c2cccc([N+](=O)[O-])c2)C(C(=O)OC2CN(C(c3ccccc3)c3ccccc3)C2)=C(N)N1 (configuration not stated) here?
Answer: 21.1 µM (active)

Question: For Nc1ccc(N)c2ccccc12, which Potency is on record?
Answer: 30.6 µM (active)

Question: Which Potency does the source give for O=C(O)c1cc(O)c2c(c1)C(=O)c1cccc(O)c1C2=O here?
Answer: 35.4 µM (active)

Question: With CC1(C)CCC(C)(C)c2cc(C(=O)Nc3ccc(C(=O)O)cc3)ccc21 as the molecule, how does the Potency read?
Answer: 48.6 µM (active)

Question: With Nc1ccc2cc(S(=O)(=O)O)cc(O)c2c1N=Nc1ccccc1C(F)(F)F as the molecule, how does the Potency read?
Answer: 54.5 µM (active)

Question: For CC(=O)OCC(C)OC(C)=O (configuration not stated), which Potency is on record?
Answer: inactive

Question: With CC(C)CCCCCCCCCCCCCCC(=O)O as the molecule, how does the Potency read?
Answer: inactive

Question: With Cc1cc2c(cc1C(F)(F)F)N(C(=O)Nc1ccc(Oc3cccnc3C)nc1)CC2 as the molecule, how does the Potency read?
Answer: 24.7 µM (active)

Question: Which Potency does the source give for Cc1nc(-c2ccc3c(c2)CCN(CCC2CCC(NC(=O)/C=C/c4ccc(F)cc4)CC2)CC3)no1 (configuration not stated) here?
Answer: 6.87 µM (active)
